The results in this text go back to PubChem BioAssay (NCATS).

Where “and” joins values, the source holds several entries; their conditions need not be identical. Equal entries are not always repeated. Results filed as inconclusive are left out. Calls of active or inactive are those of the source. Unless noted, calls follow the shape of the dose curve; as a rule, active = well fitted curve in the direction sought with a large enough effect; inconclusive = small, poorly fitted or top-dose-only effect, or another doubt; inactive = no such curve, though single readings can be large; an effect the other way counts as inactive or inconclusive.

A short description of assay [1]: Cellular Toxicity (caspase-3) NIH 3T3 (AID 666).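 Also: caspase signal read after 16 h compound exposure; 0% = DMSO basal and 100% = 100 µM tamoxifen stimulation.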 Summed up:
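Concentration-response qHTS in NIH 3T3 mouse fibroblasts scores caspase-3/7 activation as rising luminescence after 16 hr compound exposure. Signals are scaled between DMSO-only and 100 uM tamoxifen.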

A short description of assay [2]: Cell Viability - LYMP2-001 (AID 921).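 Also: series mostly up to about 92 µM; 0% = DMSO only and full inhibition = tetraoctylammonium bromide control wells; nearly all actives have a fitted effect of over 70% in size.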 An outline of the steps: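 Cellular ATP loss read by luciferase luminescence after 24 h compound exposure at 37 C in complete medium. LYMP2-001 lymphoblastoid cells, 2500/well; qHTS concentration-response data fitted with Hill equation for AC50.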
A short description of assay [3]: MultiTox-Fluor Cytotoxicity Assay - LYMP1-002 - Dead Cells (AID 960). Also: nearly all actives have a fitted effect of over 60% in size. Also: potency is read from the fitted curve at half-maximal effect. An outline of the steps: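 Acute cytotoxicity in a human lymphoblastoid line is scored as rising dead-cell protease signal after 16 hr exposure at 37 C, measured fluorometrically (485/520).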
Assay [4] is described as follows: Cell Viability - LYMP1-003 - Assay at 40 hr (AID 964). Also: series mostly up to about 92 µM; % is scaled to controls: 0 for no effect and ±100 for the full control effect; nearly all actives have a fitted effect of over 60% in size. Summed up: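 This qHTS cytotoxicity screen treats human lymphoblastoid cells (LYMP1-003) with compounds for 40 hr and quantifies cellular ATP via luciferase luminescence.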
A short description of assay [5]: Cell Viability - LYMP2-003 (AID 965).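 Also: cells exposed to compounds for 24 h before reading; 0% = DMSO only and full effect = 92 µM tetraoctylammonium bromide; nearly all actives have a fitted effect of over 50% in size.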 An outline of the steps:
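CellTiter-Glo luminescence quantified ATP loss after 24 h compound treatment of LYMP2-003 lymphoblastoid cells at 37 C. Titration series were fitted with the standard Hill equation to give AC50.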

The nature of assay [6]: Cell Viability - LYMP2-011 (AID 969).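 Also: cells exposed to compound for 24 hours; 0% = DMSO only and full inhibition = 92 µM tetraoctylammonium bromide; nearly all actives have a fitted effect of over 60% in size.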 An outline of the steps: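 Acute toxicity is scored as a concentration-dependent drop in intracellular ATP of a human lymphoblastoid line after 24 hr treatment. Values are AC50s modeled with the Hill equation.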
A short description of assay [7]: Cell Viability - LYMP2-017 (AID 972).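 Also: series mostly up to about 92 µM; cells exposed to compound for 24 hours at 37 °C; % is scaled to controls: 0 for no effect and ±100 for the full control effect; nearly all actives have a fitted effect of over 55% in size.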 Summed up: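 Steps: plate 2500 lymphoblastoid cells per well; incubate 5 hr at 37 C; add compound across a concentration series and incubate 24 hr at 37 C; add CellTiter-Glo and read luminescence after 30 min at room temperature; fit Hill curves for AC50.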
A short description of assay [8]: Cell Viability - LYMP2-019 (AID 973).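 Also: 0% = DMSO alone and full effect = 92 µM tetraoctylammonium bromide; nearly all actives have a fitted effect of over 55% in size.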 Summed up:
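Cells plated at 2500/well and allowed 5 hr at 37 C before compound addition. After 24 hr incubation, CellTiter-Glo reagent was added, plates sat 30 min at room temperature, and luminescence was recorded.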

Assay [9] is described as follows: Cell Viability - LYMP2-021 (AID 974).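 Also: compound exposure lasts 24 hours at 37 °C; % is scaled to controls: 0 for no effect and ±100 for the full control effect; nearly all actives have a fitted effect of over 55% in size.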 An outline of the steps: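 Concentration-response cytotoxicity in a human lymphoblastoid line: 24 hr treatment at 37 C in complete culture medium, tetraoctylammonium bromide as positive control, luminescent ATP quantitation as viability measure.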
Assay [10] is described as follows: Cell Viability - LYMP2-023 (AID 975).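 Also: cellular ATP measured by luciferase luminescence as viability proxy; series mostly up to about 92 µM; cells exposed to compound for 24 hours at 37 °C; plate controls were DMSO only for no effect and 92 µM tetraoctylammonium bromide control for full effect; nearly all actives have a fitted effect of over 55% in size.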 Summed up: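 Concentration-dependent drop in intracellular ATP measures acute cytotoxicity in a human lymphoblastoid line treated for 24 hours in complete culture medium. AC50 values are taken from Hill-equation fits of qHTS data.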
Assay [11] in a line: Cell Viability - LYMP2-002 (AID 977).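 Also: series mostly up to about 92 µM; plate controls were DMSO only for no effect and 92 µM tetraoctylammonium bromide for full effect.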 An outline of the steps:
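Luminescent ATP readout (CellTiter-Glo, 30 min room temperature) after 24 h compound exposure at 37 C of a human lymphoblastoid line, 2500 cells/well. AC50 values derived by standard Hill fitting of qHTS concentration-response data.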

A short description of assay [12]: Cell Viability - LYMP2-014 (AID 983).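 Also: series mostly up to about 92 µM; plate controls were DMSO only for no effect and 92 µM tetraoctylammonium bromide for full effect; nearly all actives have a fitted effect of over 50% in size.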 Summed up: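 Decrease in intracellular ATP after 24 hr treatment at 37 C, measured by luciferase luminescence, indicated cytotoxicity. Concentration-response data were fitted with the standard Hill equation to give AC50.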
Assay [13] is described as follows: Cell Viability - LYMP2-022 (AID 987). An outline of the steps:
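Acute toxicity in a human lymphoblastoid line is scored as decreased intracellular ATP after 24 hr compound treatment at 37 C. ATP is measured by CellTiter-Glo luminescence; curves are fitted with the Hill equation to give AC50.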

Assay [14] in a line: Cell Viability - LYMP2-024 (AID 988).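 Also: plate controls were DMSO only for no effect and 92 µM tetraoctylammonium bromide for full effect; nearly all actives have a fitted effect of over 60% in size.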 An outline of the steps:
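Acute toxicity is measured as concentration-dependent loss of intracellular ATP in a human lymphoblastoid line treated 24 hours at 37 C. Luciferase luminescence quantifies ATP; AC50 values come from standard Hill-equation modelling.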

Assay [15] concerns the target Peroxisome proliferator-activated receptor delta (Homo sapiens) (UniProt Q03181). Briefly: qHTS assay for small molecule agonists of peroxisome proliferator-activated receptor delta signaling (AID 588534; calls by dose curve;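 also: 0% = DMSO basal wells and 100% = positive control agonist at 10 µM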). Summed up:
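Reporter cells were plated and held 5 hrs at 37 C before compounds were added. After 18 hrs at 37 C, CCF4 dye was loaded for 2 hrs at RT and fluorescence measured.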

Assay [16] can be described thus: qHTS assay for small molecule antagonists of retinoid X receptor alpha signaling (AID 588546; active = well fitted inhibition curve with a large enough effect in the signal ratio, with a control signal flat, not every such curve was filed as active; the % refers to the signal ratio;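 also: cells stimulated with 9-cis-retinoic acid as agonist; % is scaled to controls: 0 for no effect and ±100 for the full control effect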). The note with it: HEK293T RXRa-UAS-bla, beta-lactamase ratio, antagonist mode; measured here: W530 green channel, cytotoxicity proxy. An outline of the steps:
(§1)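 Beta-lactamase reporter inhibition, read as CCF4 fluorescence ratio (ex 405, em 460/530 nm) after 2 h at RT. HEK293T UAS-bla cells, 2500/well, were stimulated with 9-cis-RA at 500 or 100 nM final alongside test compound for 18 h at 37 C.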

Assay [17] concerns the target Retinoic acid receptor RXR-alpha (Homo sapiens) (UniProt P19793). The description is as above. The following applies: HEK293T RXRa-UAS-bla, beta-lactamase ratio, antagonist mode. Summed up: as §1
Assay [18] addresses Voltage-gated inwardly rectifying potassium channel KCNH2 (Homo sapiens) (UniProt Q12809). Briefly: qHTS Assay for Small Molecule Inhibitors of the Human hERG Channel Activity (AID 588834).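 Also: top concentration of the series differs between compounds; % is scaled to controls: 0 for no effect and ±100 for the full control effect; lower thallium flux fluorescence means stronger hERG block; nearly all actives have a fitted effect of over 50% in size.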 An outline of the steps:
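Kinetic FDSS fluorescence; U2OS + hERG BacMam (~100 virus particles/cell); FluxOR Tl+ flux; ~10 min cpd; AC50 (Hill).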

Assay [19] in a line: qHTS assay for small molecule disruptors of the mitochondrial membrane potential - 5 hr assay (AID 651755; calls by dose curve; also: % is scaled to controls: 0 for no effect and ±100 for the full control effect; nearly all actives have a fitted effect of over 40% in size). An outline of the steps: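 HepG2 cells, attached overnight at 37C, were exposed to compound or DMSO for 5 hr at 37C, 5% CO2. Mito-MPS dye was then added for 30 min, and fluorescence read at 490/535 nm (monomers) and 540/590 nm (aggregates).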
The target of assay [20] is Tumor necrosis factor (Homo sapiens) (UniProt P01375). Briefly: qHTS assay to identify small molecules that stimulate Tumor Necrosis Factor-alpha (TNF-alpha) secretion (AID 651757; active = well fitted curve in the direction sought with a large enough effect in the signal ratio; the % refers to the signal ratio; also: 0% is about no effect). Summed up: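 Secreted TNF-alpha from compound-treated THP-1 cells (17 hrs, 37 C) was quantified with a homogeneous time-resolved fluorescence antibody assay.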
Sequence of Tumor necrosis factor (Homo sapiens) (P01375 whole entry, looked up): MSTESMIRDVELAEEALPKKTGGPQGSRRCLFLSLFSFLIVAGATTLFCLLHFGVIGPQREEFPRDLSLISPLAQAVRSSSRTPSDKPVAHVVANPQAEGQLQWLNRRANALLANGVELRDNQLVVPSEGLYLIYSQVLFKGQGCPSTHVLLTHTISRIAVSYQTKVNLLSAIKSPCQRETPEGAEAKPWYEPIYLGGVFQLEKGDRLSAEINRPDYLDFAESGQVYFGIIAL

Sequence of Peroxisome proliferator-activated receptor delta (Homo sapiens) (Q03181 whole entry, looked up): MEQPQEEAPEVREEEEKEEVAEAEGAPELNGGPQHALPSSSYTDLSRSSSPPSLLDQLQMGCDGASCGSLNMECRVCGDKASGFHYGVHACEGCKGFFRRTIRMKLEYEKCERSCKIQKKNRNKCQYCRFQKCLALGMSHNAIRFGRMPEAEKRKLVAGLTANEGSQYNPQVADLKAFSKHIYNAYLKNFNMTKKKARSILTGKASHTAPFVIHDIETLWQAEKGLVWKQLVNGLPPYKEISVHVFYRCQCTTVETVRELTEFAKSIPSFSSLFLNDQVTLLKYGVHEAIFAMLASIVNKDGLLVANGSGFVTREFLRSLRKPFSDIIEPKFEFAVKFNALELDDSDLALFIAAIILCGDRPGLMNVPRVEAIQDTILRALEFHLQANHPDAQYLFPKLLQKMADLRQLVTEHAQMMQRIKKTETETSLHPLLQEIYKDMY
Sequence of Retinoic acid receptor RXR-alpha (Homo sapiens) (P19793 whole entry, looked up): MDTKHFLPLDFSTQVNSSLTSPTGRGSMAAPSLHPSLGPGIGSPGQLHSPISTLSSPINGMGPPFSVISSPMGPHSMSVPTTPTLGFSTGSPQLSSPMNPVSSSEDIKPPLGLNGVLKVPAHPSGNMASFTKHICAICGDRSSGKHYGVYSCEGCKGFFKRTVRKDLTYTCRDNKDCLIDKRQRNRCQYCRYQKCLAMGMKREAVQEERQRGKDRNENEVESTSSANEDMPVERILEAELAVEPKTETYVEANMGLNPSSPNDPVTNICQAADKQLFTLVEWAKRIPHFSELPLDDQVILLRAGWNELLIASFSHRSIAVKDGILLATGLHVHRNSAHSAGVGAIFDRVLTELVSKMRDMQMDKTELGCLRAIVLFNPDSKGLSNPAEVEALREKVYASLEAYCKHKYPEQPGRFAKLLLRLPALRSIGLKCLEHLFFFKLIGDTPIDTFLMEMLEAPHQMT
Sequence of Voltage-gated inwardly rectifying potassium channel KCNH2 (Homo sapiens) (Q12809 whole entry, looked up): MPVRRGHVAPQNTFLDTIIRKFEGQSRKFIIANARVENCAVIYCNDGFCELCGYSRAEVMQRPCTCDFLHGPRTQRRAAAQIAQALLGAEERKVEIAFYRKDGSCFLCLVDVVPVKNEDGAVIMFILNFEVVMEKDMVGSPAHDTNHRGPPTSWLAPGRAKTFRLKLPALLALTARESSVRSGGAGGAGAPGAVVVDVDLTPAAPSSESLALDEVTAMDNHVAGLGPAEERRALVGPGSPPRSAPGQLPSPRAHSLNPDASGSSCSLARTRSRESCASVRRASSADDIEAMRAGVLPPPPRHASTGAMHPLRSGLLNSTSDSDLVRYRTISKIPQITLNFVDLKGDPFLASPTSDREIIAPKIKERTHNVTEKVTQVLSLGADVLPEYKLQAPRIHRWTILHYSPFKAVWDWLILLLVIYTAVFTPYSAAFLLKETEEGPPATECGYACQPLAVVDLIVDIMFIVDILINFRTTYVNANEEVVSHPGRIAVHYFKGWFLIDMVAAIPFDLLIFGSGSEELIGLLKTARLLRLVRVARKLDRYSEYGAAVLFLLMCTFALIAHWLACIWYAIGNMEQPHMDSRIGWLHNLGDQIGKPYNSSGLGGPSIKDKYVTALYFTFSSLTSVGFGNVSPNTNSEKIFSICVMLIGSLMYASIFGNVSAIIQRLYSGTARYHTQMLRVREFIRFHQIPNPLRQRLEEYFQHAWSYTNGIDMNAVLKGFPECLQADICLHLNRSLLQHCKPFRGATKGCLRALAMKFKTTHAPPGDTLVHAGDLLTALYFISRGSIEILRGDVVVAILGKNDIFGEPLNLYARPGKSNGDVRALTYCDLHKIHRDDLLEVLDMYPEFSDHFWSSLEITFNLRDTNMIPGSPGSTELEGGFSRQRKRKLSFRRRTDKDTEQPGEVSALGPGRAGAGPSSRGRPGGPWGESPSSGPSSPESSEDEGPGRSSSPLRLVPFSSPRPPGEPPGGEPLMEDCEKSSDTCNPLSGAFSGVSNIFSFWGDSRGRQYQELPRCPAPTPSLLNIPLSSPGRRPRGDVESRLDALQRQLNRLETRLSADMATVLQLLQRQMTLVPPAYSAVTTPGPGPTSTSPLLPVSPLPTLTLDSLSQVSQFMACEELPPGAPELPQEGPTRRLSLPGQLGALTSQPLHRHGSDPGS

Consider `O=[N+]([O-])c1ccc(Cl)c(Cl)c1`, for which the molecule was classed as inactive in assay [1], in assay [15] and in assay [20]. Besides, the Potency entry in assay [2], in assay [3], in assay [4], in assay [5], in assay [6] and in [7] was “inactive” in each case. The Potency result in [8], in assay [9], in [10], in [11], in [12] and in assay [13] was “inactive” throughout. The Potency result in [14], in [18] and in assay [19] was “inactive” in each case. The figures for the max response in assay [16] and in [17] were -6.04% and 7.29% (inactive), respectively.
As to `COc1cc(/C=C/C(=O)CC(=O)/C=C/c2ccc(O)c(OC)c2)ccc1O`, in assay [3], the Potency is 31.6 µM (active).
Regarding `Cc1ccc(O)c(C)c1`, the molecule was classed as inactive in assay [1], in assay [15] and in assay [20]. Further, the Potency result in [2], in assay [3], in assay [5], in assay [6], in assay [7] and in assay [8] was “inactive” in each case. For the same molecule, the Potency result in assay [9], in assay [10], in assay [11], in assay [12], in assay [13] and in assay [14] was “inactive” in each case. Moreover, the Potency result in [18] and in assay [19] was “inactive” in each case. Moreover, the max response in assay [16] was -12.5% and -7.89% and -6.08%; in assay [17], 0.533% (inactive) and 0.504% (inactive) and 10.6% (inactive).
On to `CCOc1ccc(N)cc1`, for which the call in assay [1], in [15] and in [20] was inactive. The Potency entry in assay [2], in [3], in assay [4], in [5], in assay [6] and in [7] was “inactive” in each case. Besides, the Potency entry in assay [8], in [9], in assay [10], in assay [11], in [12] and in [13] was “inactive” throughout. Besides, the Potency entry in assay [14], in assay [18] and in [19] was “inactive” in each case. In addition, the max response in assay [16] is -4.66%; in [17], -3.13% (inactive).
Regarding `ClCBr`, the result in assay [1], in assay [15] and in assay [20] was inactive. In addition, the Potency result in assay [3], in assay [4], in assay [5], in [6], in assay [7] and in assay [10] was “inactive” throughout. Besides, the Potency entry in [11], in assay [13], in [14], in assay [18] and in assay [19] was “inactive” throughout. In addition, the max response was -9.96% in [16] and -1.21% (inactive) in [17].
As to `Nc1ccc(Br)cc1`, the molecule was classed as inactive in [1], in [15] and in assay [20]. The Potency result in assay [2], in assay [3], in assay [4], in assay [5], in assay [6] and in assay [7] was “inactive” throughout. For the same molecule, the Potency result in assay [8], in assay [9], in [10], in assay [11], in assay [12] and in [13] was “inactive” throughout. For the same molecule, the Potency entry in assay [14], in assay [18] and in [19] was “inactive” in each case. Also, the figures for the max response in assay [16] and in [17] were 3.4% and 15.2% (inactive), respectively.
With `O=NN(CCO)CCO`, the molecule was classed as inactive in [1] and in assay [20]. Further, the Potency result in assay [2], in assay [3], in assay [4], in assay [5], in [6] and in [7] was “inactive” in each case. Besides, the Potency entry in assay [8], in assay [9], in assay [10], in assay [11], in assay [12] and in [13] was “inactive” each time. The Potency result in [14] and in assay [19] was “inactive” in each case. In addition, the max response in assay [16] is -0.955%; in assay [17] it was 16.4% (inactive).
Turning to `CC(C)(C)OO`, the outcome in [1], in [15] and in assay [20] was inactive. Further, the Potency result in assay [2], in assay [3], in [4], in assay [5], in [6] and in assay [7] was “inactive” in each case. Moreover, the Potency entry in assay [8], in assay [9], in assay [10], in [11], in assay [12] and in assay [13] was “inactive” in each case. Besides, the Potency entry in [14], in [18] and in assay [19] was “inactive” throughout. In addition, the max response in assay [16] was -3.93% and -2.51%; in assay [17], 34% (inactive) and 10.1% (inactive).
